Assay results: PubChem BioAssay (NCATS)
“And” between values parts separate entries of the source, which are not always exact repeats. Equal values may be shown once. Records with an inconclusive call do not appear. The source made the active and inactive calls. Unless noted, calls follow the shape of the dose curve; as a rule, active = well fitted curve in the direction sought with a large enough effect; inconclusive = small, poorly fitted or top-dose-only effect, or another doubt; inactive = no such curve, though single readings can be large; an effect the other way counts as inactive or inconclusive.

Columns and labels:
[1] = Cell Viability - NIH 3T3 (AID 541); details: NIH 3T3 cell viability, qHTS; activity change, negative = cytotoxicity: at 92.2 µM (top of the series);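 also: plate controls were DMSO alone for no effect and tamoxifen positive control for full effect; nearly all actives have a fitted effect of over 25% in size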
How it was run: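 Luminescent ATP signal (CellTiter-Glo) served as the viability read-out after NIH 3T3 cells were exposed to compounds over a concentration range for 40 hr at 37 °C. Hill-equation modelling of concentration-response data gave AC50.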

[2] = Cell Viability - HUV-EC-C (AID 542); also: % is scaled to controls: 0 for no effect and ±100 for the full control effect; nearly all actives have a fitted effect of over 35% in size
How it was run: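 qHTS cytotoxicity: HUV-EC-C, 1000 cells/well, 5 hr settle, compound 40 hr 37 °C, CellTiter-Glo, luminescence. AC50 via Hill equation.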

[3] = Cellular Toxicity (caspase-3) N2a (AID 665); details: N2a cells, luminescence, normalized: DMSO 0%, 10 µM staurosporine 100%; at 92.2 µM (top of the series);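 also: compound exposure lasted 16 h at 37 °C before readout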
How it was run: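 N2a cells, 1500/well, 5 h settle at 37 °C; cpd 16 h, 37 °C; Caspase-Glo 3/7, 1 h RT; luminescence. Norm: DMSO = 0, 10 uM staurosporine = 100%. AC50, Hill fit.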

[4] = MultiTox-Fluor Cytotoxicity Assay - LYMP1-001 - Dead Cells (AID 946)
How it was run: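 Cytotoxicity as increased dead-cell protease fluorescence (bis-AAF-R110, 485/520 nm), read 60 min after MultiTox-Fluor reagent. Human lymphoblastoid line exposed 16 h; Hill-fitted AC50, with DMSO as 0% and 15 uM tetraoctylammonium bromide as 100%.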

[5] = MultiTox-Fluor Cytotoxicity Assay - LYMP1-003 - Dead Cells (AID 961); also: nearly all actives have a fitted effect of over 70% in size
How it was run: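 Dead-cell protease release, detected as bis-AAF-R110 fluorescence at 485/520 nm, was measured in LYMP1-003 cells after 16 h compound treatment at 37 C. AC50 values came from Hill-modeled qHTS curves normalized to DMSO (0%) and 15 uM tetraoctylammonium bromide (100%).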

[6] = Cell Viability - LYMP2-007 (AID 979);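 also: cells exposed to compound for 24 h before reading; 0% = DMSO only and the negative end = 92 µM tetraoctylammonium bromide; nearly all actives have a fitted effect of over 60% in size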
How it was run: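 Luminescent ATP signal (CellTiter-Glo) serves as the viability read-out after 24 hr compound treatment of lymphoblastoid cells in complete medium at 37 C. Concentration-response data were fitted to the Hill equation to give AC50 values.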

[7] = Cell Viability - LYMP2-026 (AID 989); also: % is scaled to controls: 0 for no effect and ±100 for the full control effect; nearly all actives have a fitted effect of over 50% in size
How it was run: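 Luminescent ATP signal (CellTiter-Glo, 30 min room temperature) measures viable lymphoblastoid cells after 24 hr compound treatment at 37 C. Decreased ATP reflects acute toxicity; AC50 values come from Hill-equation modeling.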

[8] = qHTS assay for small molecule antagonists of peroxisome proliferator-activated receptor delta signaling (AID 588535; active = well fitted inhibition curve with a large enough effect in the signal ratio, with a control signal flat, not every such curve was filed as active; the % refers to the signal ratio;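 as to max response: cells co-treated with a PPAR-delta agonist as stimulator during compound exposure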); details: HEK293T PPARd-UAS-bla, beta-lactamase FRET ratio, 18 h; 460 nm channel
How it was run: (§1)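 HEK293T PPAR-delta-UAS-bla cells, 4000/well, 2% charcoal/dextran FBS; 5 h 37 C; cpd titration; 18 h 37 C; CCF4 2 h RT; FI 460/530 nm; Hill fit → IC50, efficacy.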

[9] = target: Peroxisome proliferator-activated receptor delta (Homo sapiens) (UniProt Q03181); assay: as above
How it was run: as §1

[10] = target: Peroxisome proliferator-activated receptor gamma (Homo sapiens) (UniProt P37231); assay: qHTS assay for small molecule antagonists of peroxisome proliferator-activated receptor gamma signaling (AID 588537; active = well fitted inhibition curve with a large enough effect in the signal ratio, with a control signal flat, not every such curve was filed as active; the % refers to the signal ratio;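 also: reporter cells co-stimulated with 50 nM rosiglitazone agonist during compound treatment; % of control where 0% means no effect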)
How it was run: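 Antagonist mode, beta-lactamase reporter in HEK293; charcoal/dextran FBS 1%; 3000 cells/well, 37 C 6-6.5 h; cpd titration + rosiglitazone 50 nM final, 16 h 37 C; CCF4, 2 h RT; 460/530 nm; Hill fit → IC50, efficacy.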

[11] = target: Retinoic acid receptor RXR-alpha (Homo sapiens) (UniProt P19793); assay: qHTS assay for small molecule agonists of retinoid X receptor alpha signaling (AID 588544; calls by dose curve; also: potency is read from the fitted curve at half-maximal effect;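 as to activation: 0% = DMSO basal wells and 100% = reference agonist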)
[12] = target: Thyroid hormone receptor beta (Homo sapiens) (UniProt P10828); assay: qHTS assay for small molecule antagonists of thyroid hormone receptor beta signaling (AID 588547; active = well fitted inhibition curve with a large enough effect in the signal ratio, with a control signal flat, not every such curve was filed as active; the % refers to the signal ratio;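 also: cells stimulated with 0.4 nM T3 agonist during compound exposure; % is scaled to controls: 0 for no effect and ±100 for the full control effect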); details: TR-UAS-bla HEK293, beta-lactamase ratio, antagonist mode, 18 h
How it was run: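 Inhibition of T3-driven (0.4nM final) beta-lactamase reporter activity was measured over 0.59 nM to 92 uM compound after 18 h at 37 C. The cells were GripTite HEK293 TR-UAS-bla in charcoal/dextran-stripped serum, with CCF4 ratio read-out and IC50 from Hill fits.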

[13] = target: Voltage-gated inwardly rectifying potassium channel KCNH2 (Homo sapiens) (UniProt Q12809); assay: qHTS Assay for Small Molecule Inhibitors of the Human hERG Channel Activity (AID 588834);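 also: top concentration of the series differs between compounds; % is scaled to controls: 0 for no effect and ±100 for the full control effect; lower thallium flux fluorescence means stronger hERG block; nearly all actives have a fitted effect of over 50% in size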
How it was run: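 hERG-BacMam U2OS, 2000 cells/well; 0.7X FluxOR loading 1 hr RT dark; cpd ~10 min 37 °C; stim buffer; FDSS fluorescence 2 min @ 1 s; AC50 Hill fit.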

[14] = qHTS assay for environmental chemicals that activate the Aryl hydrocarbon Receptor (AhR) signaling pathway (AID 651777); details: 1A2-DRE human hepatoma cells, luciferase, 24 h; activation: stronger effect = higher value; also: % of control where 0% means no effect; nearly all actives have a fitted effect of over 15% in size
How it was run: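 Human hepatoma 1A2-DRE cells, stably carrying a dioxin response element and CYP1A2 promoter driving luciferase, were exposed to compounds for 24 hr at 37 C and 5% CO2. Luciferase signal was then read after 30 min One-Glo at room temperature.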

[15] = target: Peroxisome proliferator-activated receptor alpha (Homo sapiens) (UniProt Q07869); assay: qHTS assay for small molecule agonists of the peroxisome proliferator-activated receptor alpha (PPARalpha) signaling pathway (AID 651778); details: PathHunter PPARalpha complementation, chemiluminescence, 6 h; stronger effect = higher value; also: % of control where 0% means no effect
How it was run: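 Chemiluminescence from complemented enzyme reported PPARalpha activation in cells after 6 hr of compound treatment at 37 C. The detection reagent was incubated for 60 min at room temperature, and compounds were scored as agonists.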

[16] = Cell Viability - H-4-II-E (AID 543); also: % is scaled to controls: 0 for no effect and ±100 for the full control effect; nearly all actives have a fitted effect of over 35% in size
How it was run: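 Luminescent ATP signal (CellTiter-Glo) served as the viability read-out, with cytotoxicity seen as a concentration-dependent ATP drop. Cells were treated for 40 hours in complete medium. AC50 values derive from Hill-equation modelling.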

[17] = target: Bile acid receptor (Homo sapiens) (UniProt Q96RI1); assay: qHTS assay for small molecule antagonists of farnesoid X receptor signaling (AID 588526; calls by dose curve; also: % is scaled to controls: 0 for no effect and ±100 for the full control effect)
How it was run: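 Beta-lactamase reporter antagonist mode: HEK293T FXR-UAS-bla cells, titrated compound, CDCA stimulation, 16 h 37 C, CCF4 dye 2 h RT. Data normalized to CDCA 50 uM and DMSO; Hill-fit IC50.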

[18] = target: Peroxisome proliferator-activated receptor delta (Homo sapiens) (UniProt Q03181); assay: qHTS assay for small molecule agonists of peroxisome proliferator-activated receptor delta signaling (AID 588534; calls by dose curve;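 also: 0% = DMSO basal wells and 100% = positive control agonist at 10 µM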)
How it was run: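 Fluorescence from CCF4 substrate cleavage by beta-lactamase reporter, read 2 hrs at RT, measured agonist activity. Compounds were tested with 18 hrs exposure at 37 C. Concentration-response data fitted to Hill equation.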

[19] = Cell Viability - Hek293 (AID 427;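 active = compounds whose dose-response curve shows a full or clear partial loss of cell viability, called from curve shape rather than a numeric limit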;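 also: potency is read from the fitted curve at half-maximal effect; cells exposed to compound for 40 hours at 37 °C before reading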); details: qHTS
How it was run: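 Luminescent ATP content (CellTiter-Glo, 20 min at room temperature) was measured after a 40 hr, 37 °C compound exposure of HEK293 cells. AC50 values came from Hill-equation fits of qHTS concentration-response data normalized to DMSO and 100 uM tamoxifen.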

[20] = qHTS assay for small molecule disruptors of the mitochondrial membrane potential - 5 hr assay (AID 651755; calls by dose curve; also: % is scaled to controls: 0 for no effect and ±100 for the full control effect; nearly all actives have a fitted effect of over 40% in size)
How it was run: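 HepG2, 2,000 cells/well, overnight attach; cpd or DMSO 5 hr, 37C/5% CO2; Mito-MPS 30 min 37C; fluor 490/535 + 540/590 nm.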

Chain of Peroxisome proliferator-activated receptor delta (Homo sapiens) (Q03181 whole entry, looked up): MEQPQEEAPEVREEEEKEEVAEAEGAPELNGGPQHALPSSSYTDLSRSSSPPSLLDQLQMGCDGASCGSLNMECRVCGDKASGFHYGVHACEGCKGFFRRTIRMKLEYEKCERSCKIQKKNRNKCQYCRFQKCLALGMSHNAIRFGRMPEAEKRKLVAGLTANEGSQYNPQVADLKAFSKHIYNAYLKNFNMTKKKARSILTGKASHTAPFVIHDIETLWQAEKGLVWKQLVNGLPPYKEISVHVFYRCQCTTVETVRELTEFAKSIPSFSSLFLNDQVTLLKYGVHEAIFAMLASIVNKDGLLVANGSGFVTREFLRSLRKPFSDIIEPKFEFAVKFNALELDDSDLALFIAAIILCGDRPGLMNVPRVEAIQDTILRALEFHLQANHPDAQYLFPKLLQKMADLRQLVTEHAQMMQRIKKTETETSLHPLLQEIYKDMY
Chain of Voltage-gated inwardly rectifying potassium channel KCNH2 (Homo sapiens) (Q12809 whole entry, looked up): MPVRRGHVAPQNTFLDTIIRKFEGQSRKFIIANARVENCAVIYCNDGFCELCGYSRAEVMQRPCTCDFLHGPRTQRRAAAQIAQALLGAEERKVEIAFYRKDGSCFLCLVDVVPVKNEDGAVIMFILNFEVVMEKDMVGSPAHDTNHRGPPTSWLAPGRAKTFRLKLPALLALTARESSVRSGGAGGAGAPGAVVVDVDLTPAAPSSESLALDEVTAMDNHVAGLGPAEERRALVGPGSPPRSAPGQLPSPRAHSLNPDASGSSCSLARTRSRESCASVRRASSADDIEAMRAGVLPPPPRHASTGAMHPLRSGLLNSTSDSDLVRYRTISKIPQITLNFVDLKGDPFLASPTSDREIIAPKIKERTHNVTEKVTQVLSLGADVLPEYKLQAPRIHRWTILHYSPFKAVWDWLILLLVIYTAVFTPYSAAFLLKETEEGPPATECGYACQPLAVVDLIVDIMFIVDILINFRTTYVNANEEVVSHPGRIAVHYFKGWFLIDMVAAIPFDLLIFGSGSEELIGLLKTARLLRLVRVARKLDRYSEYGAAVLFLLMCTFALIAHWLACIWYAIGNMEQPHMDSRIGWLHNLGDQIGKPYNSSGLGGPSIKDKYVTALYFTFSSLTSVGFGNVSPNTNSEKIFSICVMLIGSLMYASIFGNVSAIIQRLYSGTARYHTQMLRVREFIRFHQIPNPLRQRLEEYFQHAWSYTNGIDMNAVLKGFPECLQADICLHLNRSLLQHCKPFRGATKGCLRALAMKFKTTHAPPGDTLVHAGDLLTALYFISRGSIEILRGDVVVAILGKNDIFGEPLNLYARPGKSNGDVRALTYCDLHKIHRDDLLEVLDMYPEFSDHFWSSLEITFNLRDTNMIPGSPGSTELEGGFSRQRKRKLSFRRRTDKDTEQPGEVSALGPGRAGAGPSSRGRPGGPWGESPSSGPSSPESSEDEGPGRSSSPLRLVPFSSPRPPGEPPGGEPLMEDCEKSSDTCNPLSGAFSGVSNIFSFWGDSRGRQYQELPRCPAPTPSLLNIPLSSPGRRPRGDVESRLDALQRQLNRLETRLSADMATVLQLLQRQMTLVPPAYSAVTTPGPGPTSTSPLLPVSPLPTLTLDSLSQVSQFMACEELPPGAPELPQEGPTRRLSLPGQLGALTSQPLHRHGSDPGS
Chain of Peroxisome proliferator-activated receptor gamma (Homo sapiens) (P37231 whole entry, looked up): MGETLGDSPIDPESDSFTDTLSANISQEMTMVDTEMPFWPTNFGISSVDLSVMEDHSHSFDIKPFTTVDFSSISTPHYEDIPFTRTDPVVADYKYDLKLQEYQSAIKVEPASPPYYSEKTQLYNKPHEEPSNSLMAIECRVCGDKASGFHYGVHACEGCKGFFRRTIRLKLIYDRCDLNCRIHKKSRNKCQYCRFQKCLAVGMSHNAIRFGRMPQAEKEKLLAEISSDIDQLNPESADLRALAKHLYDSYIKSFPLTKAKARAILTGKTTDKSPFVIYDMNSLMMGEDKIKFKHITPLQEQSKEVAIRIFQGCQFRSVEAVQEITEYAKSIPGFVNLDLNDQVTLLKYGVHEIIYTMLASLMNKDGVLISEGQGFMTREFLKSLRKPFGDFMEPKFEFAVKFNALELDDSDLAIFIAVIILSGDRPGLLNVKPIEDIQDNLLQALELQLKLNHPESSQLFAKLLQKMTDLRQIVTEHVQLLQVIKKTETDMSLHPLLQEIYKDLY
Chain of Thyroid hormone receptor beta (Homo sapiens) (P10828 whole entry, looked up): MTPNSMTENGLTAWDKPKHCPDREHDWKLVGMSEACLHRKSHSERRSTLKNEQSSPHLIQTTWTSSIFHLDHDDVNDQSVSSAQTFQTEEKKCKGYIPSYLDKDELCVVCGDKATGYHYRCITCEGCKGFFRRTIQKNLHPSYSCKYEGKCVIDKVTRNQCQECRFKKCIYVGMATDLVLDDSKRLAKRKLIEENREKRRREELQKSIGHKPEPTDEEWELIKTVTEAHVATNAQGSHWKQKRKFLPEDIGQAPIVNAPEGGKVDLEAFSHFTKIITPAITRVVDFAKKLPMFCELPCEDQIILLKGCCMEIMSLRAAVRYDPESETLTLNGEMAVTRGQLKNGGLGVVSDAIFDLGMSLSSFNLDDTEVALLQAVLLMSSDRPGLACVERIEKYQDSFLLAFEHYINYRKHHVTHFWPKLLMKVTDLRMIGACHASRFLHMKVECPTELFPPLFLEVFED
Chain of Retinoic acid receptor RXR-alpha (Homo sapiens) (P19793 whole entry, looked up): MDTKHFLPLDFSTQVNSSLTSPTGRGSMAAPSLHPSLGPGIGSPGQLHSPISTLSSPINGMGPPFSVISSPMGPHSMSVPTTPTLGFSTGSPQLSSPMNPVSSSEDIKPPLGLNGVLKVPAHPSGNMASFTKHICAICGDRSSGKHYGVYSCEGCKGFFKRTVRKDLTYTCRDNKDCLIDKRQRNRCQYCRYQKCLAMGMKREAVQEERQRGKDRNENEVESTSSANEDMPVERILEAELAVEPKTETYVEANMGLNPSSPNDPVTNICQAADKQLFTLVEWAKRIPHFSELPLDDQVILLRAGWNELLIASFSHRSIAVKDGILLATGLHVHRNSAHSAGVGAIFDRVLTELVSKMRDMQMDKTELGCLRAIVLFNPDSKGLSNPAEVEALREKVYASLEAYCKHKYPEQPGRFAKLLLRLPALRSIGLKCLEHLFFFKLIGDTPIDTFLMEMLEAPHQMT
Chain of Peroxisome proliferator-activated receptor alpha (Homo sapiens) (Q07869 whole entry, looked up): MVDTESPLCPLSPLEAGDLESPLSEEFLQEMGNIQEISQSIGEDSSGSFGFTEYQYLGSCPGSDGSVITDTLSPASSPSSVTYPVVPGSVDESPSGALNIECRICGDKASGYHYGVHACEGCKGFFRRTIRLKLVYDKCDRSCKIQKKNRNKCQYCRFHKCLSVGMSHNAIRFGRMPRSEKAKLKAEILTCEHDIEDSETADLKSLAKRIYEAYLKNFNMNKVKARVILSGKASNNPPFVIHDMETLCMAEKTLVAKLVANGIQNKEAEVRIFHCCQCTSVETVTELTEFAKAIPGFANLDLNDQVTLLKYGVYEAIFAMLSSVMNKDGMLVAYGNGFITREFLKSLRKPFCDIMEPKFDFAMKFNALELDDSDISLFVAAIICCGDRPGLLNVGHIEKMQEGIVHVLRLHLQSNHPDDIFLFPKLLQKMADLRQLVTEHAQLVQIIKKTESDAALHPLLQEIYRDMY
Chain of Bile acid receptor (Homo sapiens) (Q96RI1 whole entry, looked up): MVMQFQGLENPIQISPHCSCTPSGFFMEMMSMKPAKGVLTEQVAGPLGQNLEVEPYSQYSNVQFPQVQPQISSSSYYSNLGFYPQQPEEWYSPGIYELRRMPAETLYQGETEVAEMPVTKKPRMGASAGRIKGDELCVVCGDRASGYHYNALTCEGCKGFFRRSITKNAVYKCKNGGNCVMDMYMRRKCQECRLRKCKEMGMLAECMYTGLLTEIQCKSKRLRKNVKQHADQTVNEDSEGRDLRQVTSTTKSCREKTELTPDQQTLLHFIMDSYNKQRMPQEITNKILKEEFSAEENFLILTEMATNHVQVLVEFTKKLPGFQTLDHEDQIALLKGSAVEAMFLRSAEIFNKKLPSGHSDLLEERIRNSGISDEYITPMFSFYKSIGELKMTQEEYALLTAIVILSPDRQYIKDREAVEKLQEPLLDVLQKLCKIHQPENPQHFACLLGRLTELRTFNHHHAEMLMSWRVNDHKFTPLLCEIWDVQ

Brc1ccccc1
10.8%: max response [8]
inactive: activity change, negative = cytotoxicity [1] -8.92% | Potency [2] | caspase-3 activation [3] 0.903% | Potency [4] | Potency [5] | Potency [6] | Potency [7] | Potency [9] | Potency [10] | Potency [11] | activity change % (negative = inhibition) [12] -13.6% and -17.2% | Potency [13] | activation [14] -1.29% and 1.99% | max response [15] -0.353% and -0.0548%

ClCBr
36.6%: max response [8]
inactive: activity change, negative = cytotoxicity [1] -20.5% | Potency [2] | Potency [16] | caspase-3 activation [3] -2% | Potency [4] | outcome [17] | outcome [18] | Potency [9] | Potency [10] | Potency [11] | activation [14] -0.711% | max response [15] -7.14%

[O-][Br+2]([O-])O
inactive: Potency [19] > 92 µM | activity change, negative = cytotoxicity [1] 0.18% and -3.06% | caspase-3 activation [3] -9.36% and -10.4% | Potency [4] | Potency [6] | Potency [7] | outcome [18] | Potency [10] | Potency [11] | Potency [13] | Potency [20] | max response [15] 8.01% and -0.25%

ClC(Cl)(Cl)c1ccccc1
inactive: Potency [19] > 92 µM | Potency [2] | caspase-3 activation [3] -0.73% and -1.88% | Potency [4] | Potency [5] | Potency [6] | Potency [7] | outcome [17] | outcome [18] | Potency [9] | max response [15] -2.9% and -5.05%
32% and 10.5%: max response [8]

C=CC1CC=CCC1 (stereo unspecified)
inactive: Potency [19] > 92 µM | Potency [2] | Potency [16] | caspase-3 activation [3] -0.281% | Potency [5] | Potency [6] | Potency [7] | outcome [17] | Potency [9] | Potency [10] | activity change % (negative = inhibition) [12] 13.7% and -3.35% | Potency [20] | activation [14] 0.186% and 0.879% | max response [15] -0.264% and -1.89%
33.6% and -2.58%: max response [8]

Clc1cccc(C(Cl)(Cl)Cl)n1
inactive: activity change, negative = cytotoxicity [1] -0.893% | Potency [2] | Potency [16] | Potency [4] | Potency [5] | Potency [7] | outcome [17] | Potency [10] | activity change % (negative = inhibition) [12] -14.1% and -4.27% | activation [14] -1.44% and -0.611% | max response [15] -0.105% and 0.0446%

C[C@]12CC[C@H]3[C@@H](CCC4=CC(=O)CC[C@@]43C)[C@@H]1CC[C@@H]2O
inactive: Potency [4] | Potency [7] | Potency [10] | activity change % (negative = inhibition) [12] 14.5% | Potency [20] | activation [14] -1.35% | max response [15] -2.99%
active: activity change, negative = cytotoxicity [1] -90.5% | Potency [11] 12.6 µM

CC(C)(C)OO
inactive: activity change, negative = cytotoxicity [1] -4.73% and 1.03% | Potency [2] | Potency [16] | Potency [4] | Potency [5] | Potency [7] | Potency [9] | Potency [10] | Potency [11] | activity change % (negative = inhibition) [12] 4.81% and -2.74% | Potency [20]
26.2% and -4.41%: max response [8]

Brc1ccc(Oc2cc(Br)c(Br)cc2Br)c(Br)c1
18.7% and 4.79%: max response [8]
inactive: activity change, negative = cytotoxicity [1] -13.1% and -22.5% | Potency [4] | Potency [6] | Potency [7] | outcome [18] | Potency [9] | activity change % (negative = inhibition) [12] 8.45% and -8.42%

Cc1cccc(C#N)c1
57%: max response [8]
inactive: activity change, negative = cytotoxicity [1] -15.8% | Potency [2] | caspase-3 activation [3] -2.05% | outcome [17] | Potency [9] | Potency [11] | activity change % (negative = inhibition) [12] 7.42% | Potency [20] | activation [14] 2.06% | max response [15] -0.3%

Clc1nc(Cl)nc(Nc2ccccc2Cl)n1
inactive: Potency [2] | Potency [16] | Potency [4] | Potency [6] | Potency [10] | Potency [11] | activity change % (negative = inhibition) [12] 11.4% | Potency [20] | activation [14] 3.35% and 3.56%

C=CCOC(C)=O
inactive: activity change, negative = cytotoxicity [1] -5.94% | caspase-3 activation [3] -3.6% | Potency [4] | Potency [6] | Potency [7] | outcome [17] | activity change % (negative = inhibition) [12] 14.6% | Potency [13] | activation [14] -0.904%

O=NN(CCO)CCO
inactive: Potency [2] | Potency [16] | caspase-3 activation [3] -1.3% | Potency [5] | Potency [6] | outcome [17] | Potency [20] | max response [15] -4.3%

Oc1ccc(Cl)cc1Cl
0.988%: max response [8]
inactive: Potency [2] | Potency [4] | Potency [5] | Potency [6] | Potency [7] | outcome [17] | outcome [18] | Potency [9] | Potency [10] | Potency [11] | Potency [13] | Potency [20] | activation [14] 0.13% and 0.875% | max response [15] 1.17% and -0.592%

O=[N+]([O-])c1ccc(Cl)c(Cl)c1
inactive: Potency [2] | Potency [16] | Potency [4] | Potency [5] | Potency [7] | outcome [17] | Potency [10] | Potency [13] | Potency [20] | activation [14] 0.165%

ClC(Cl)=C(Cl)Cl
inactive: activity change, negative = cytotoxicity [1] -22.9% and 3.64% | Potency [2] | caspase-3 activation [3] 0.443% and 1.4% | Potency [4] | Potency [5] | Potency [7] | outcome [17] | Potency [10] | Potency [11] | activity change % (negative = inhibition) [12] -10.3% and -3.55% | Potency [13] | Potency [20]

CC(=O)[O-].CC(=O)[O-].O.O.O.[Pb+2]
inactive: Potency [2] | Potency [4] | Potency [5] | Potency [6] | Potency [13] | Potency [20] | activation [14] 1.24% and 0.452% | max response [15] -4.64% and -4.52%

CCCC(=O)Cl
inactive: activity change, negative = cytotoxicity [1] -0.413% | Potency [2] | Potency [5] | Potency [7] | outcome [17] | outcome [18] | Potency [10] | Potency [11] | activity change % (negative = inhibition) [12] 3.8% | Potency [13] | activation [14] -2.02% | max response [15] -5.49%
